What was measured:
[1] = test system: Madurella mycetomatis MM55; test: percent growth relative to solvent control; higher = less inhibition, active = 20 or less; conditions: 100 µM; 7 days
[2] = test system: Madurella mycetomatis MM55; conditions: 7 days
[3] = test system: Madurella mycetomatis MM55; test: IC90; higher = less potent; conditions: 7 days

Compound | percent growth [1] | IC50 [2] | IC90 [3]
Cc1cc(C2=NOC(c3cc(Cl)c(F)c(Cl)c3)(C(F)(F)F)C2)ccc1C(=O)NCc1ccc2c(c1)C(C)(C)OB2O (centres undefined) | 124% (inactive) | – | –
Cc1nn(C)c(C)c1NS(=O)(=O)c1c(Cl)cc(-c2ccnc(N3CCNCC3)c2)cc1Cl | 86% (inactive) | – | –
CC1COC(Cn2cncn2)(c2ccc(Oc3ccc(Cl)cc3)cc2Cl)O1 (centres undefined) | 0.489% (active) | – | –
Nc1c2c(nc3sc4c(c13)CCCC4)CCCC2 | -0.0392% (active) | 9.7 µM | 16.4 µM
CO/C=C(/C(=O)OC)c1ccccc1Oc1cc(Oc2ccccc2C#N)ncn1 | 1.6% (active) | 0.6 µM | 20.4 µM
Cc1cccc(C(=O)Nc2ccnc(N(C)C3CCN(CC(C)C)CC3)c2)c1 | 1.78% (active) | 26.2 µM | 53.4 µM
CO[C@@H]1CN(c2ccc(C#CC3(O)CN4CCC3CC4)c(Cc3ccccc3)n2)C[C@H]1O (some centres undefined) | 81.3% (inactive) | – | –
CO/N=C(\C(=O)OC)c1ccccc1CO/N=C(\C)c1cccc(C(F)(F)F)c1 | 0.385% (active) | 1.05 µM | 28.1 µM
O=C1O[C@@H](COc2ccon2)CN1c1cc(F)c(C2=CCN(Cc3ccccc3)CC2)c(F)c1 | 20.9% (inactive) | – | –
O=C1O[C@@H](CO)CN1c1cc(F)c(C2=CCN(Cc3ccccc3)CC2)c(F)c1 | 70.2% (inactive) | – | –
CC(C)(C)C(O)C(Oc1ccc(-c2ccccc2)cc1)n1cncn1 (centres undefined) | -0.373% (active) | – | –
CC1(C)OB(O)c2ccc(C3=NOC(c4cc(Cl)c(F)c(Cl)c4)(C(F)(F)F)C3)cc21 (centres undefined) | -0.6% (active) | 11.7 µM | 19.4 µM
CCc1nn(C)c(C(=O)NCc2ccc(Oc3ccc(C)cc3)cc2)c1Cl | 46.6% (inactive) | – | –
Cc1nn(Cc2ccccc2)c(Cl)c1C(=O)NC1CCCCCC1 | 91.1% (inactive) | – | –
